Records with an inconclusive call do not appear. The source made the active and inactive calls. Calls follow the shape of the dose curve; as a rule, active = well fitted curve in the direction sought with a large enough effect in the repeat runs; inconclusive = weak or mixed curves; inactive = no such curve, though single readings can be large; an effect the other way counts as inactive or inconclusive.
Experiments:
[1] = A CellTox Green Cytotoxicity Assay to monitor cytotoxicity in HEK293 cells - 40 hour (AID 1224871); also: nearly all actives have a fitted effect of over 45% in size
Outline: (§1)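 HEK293 cells, 600/well, were preincubated 5 hours and then exposed to compounds at 37 C for up to 40 hours. A cell-impermeant cyanine dye staining dead-cell DNA was read by fluorescence at 0, 8, 16, 24, 32 and 40 h time points.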

[2] = qHTS RealTime-Glo MT Cell Viability Assay in HEK293 cells - 16 hour (AID 1224872); also: top concentration of the series differs between compounds; nearly all actives have a fitted effect of over 50% in size
Outline: (§2)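 Nonlytic real-time viability readout: viable cells convert prosubstrate to NanoLuc substrate, giving luminescence proportional to live cell number. HEK293, 600 cells/well, compound added after 5 h, continuous culture at 37 C.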

[3] = qHTS RealTime-Glo MT Cell Viability Assay in HepG2 cells - 8 hour (AID 1224873); also: nearly all actives have a fitted effect of over 55% in size
Outline: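 HepG2 cells mixed with RealTime-Glo MT reagents (NanoLuc plus cell-permeant prosubstrate) were seeded at 600 cells/well, incubated 5 h at 37 C/5% CO2, then pinned with compounds in DMSO; nonlytic luminescence tracked viability during 40 h treatment.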

[4] = qHTS RealTime-Glo MT Cell Viability Assay in HEK293 cells - 40 hour (AID 1224874); details: RealTime-Glo luminescence; max response: hits give low values; also: nearly all actives have a fitted effect of over 50% in size
Outline: (§3)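 600 cells/well were plated with the nonlytic NanoLuc/prosubstrate reagent, pre-incubated 5 h, then given 23 nL of compound in DMSO. Incubation at 37 C for 40 h, with luminescence from viable-cell-reduced substrate read repeatedly from 0 h.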

[5] = A CellTox Green Cytotoxicity Assay to monitor cytotoxicity in HEK293 cells - 24 hour (AID 1224875); also: series mostly up to about 77 µM; nearly all actives have a fitted effect of over 45% in size
Outline: as §1

[6] = A CellTox Green Cytotoxicity Assay to monitor cytotoxicity in HepG2 cells - 16 hour (AID 1224876); also: nearly all actives have a fitted effect of over 45% in size
Outline: (§4)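 HepG2 cells, 600/well, preincubated 5 h with CellTox Green dye, then exposed to Tox21 compounds in DMSO at 37 C for up to 40 h. Dead-cell DNA fluorescence read at the indicated time point.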

[7] = qHTS RealTime-Glo MT Cell Viability Assay in HepG2 cells - 32 hour (AID 1224877); also: nearly all actives have a fitted effect of over 55% in size
Outline: (§5)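 Luminescence read-out: viable HepG2 cells reduce a prosubstrate to a NanoLuc substrate, giving a signal proportional to live cell number. Reads taken at 0, 8, 16, 24, 32 and 40 h of compound exposure at 37 C.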

[8] = A CellTox Green Cytotoxicity Assay to monitor cytotoxicity in HepG2 cells - 24 hour (AID 1224878); also: nearly all actives have a fitted effect of over 45% in size
Outline: as §4

[9] = A CellTox Green Cytotoxicity Assay to monitor cytotoxicity in HepG2 cells - 40 hour (AID 1224879); also: nearly all actives have a fitted effect of over 40% in size
Outline: as §4

[10] = qHTS RealTime-Glo MT Cell Viability Assay in HEK293 cells - 0 hour (AID 1224880)
Outline: as §3

[11] = A CellTox Green Cytotoxicity Assay to monitor cytotoxicity in HEK293 cells - 32 hour (AID 1224881); also: nearly all actives have a fitted effect of over 40% in size
Outline: as §1

[12] = A CellTox Green Cytotoxicity Assay to monitor cytotoxicity in HepG2 cells - 0 hour (AID 1224882); also: nearly all actives have a fitted effect of over 35% in size
Outline: as §4

[13] = A CellTox Green Cytotoxicity Assay to monitor cytotoxicity in HepG2 cells - 32 hour (AID 1224883); also: nearly all actives have a fitted effect of over 50% in size
Outline: as §4

[14] = A CellTox Green Cytotoxicity Assay to monitor cytotoxicity in HEK293 cells - 8 hour (AID 1224884); also: nearly all actives have a fitted effect of over 35% in size
Outline: as §1

[15] = qHTS RealTime-Glo MT Cell Viability Assay in HepG2 cells - 16 hour (AID 1224885); also: nearly all actives have a fitted effect of over 50% in size
Outline: as §5

[16] = qHTS RealTime-Glo MT Cell Viability Assay in HEK293 cells - 24 hour (AID 1224886)
Outline: as §2

[17] = qHTS RealTime-Glo MT Cell Viability Assay in HEK293 cells - 8 hour (AID 1224887)
Outline: as §3

[18] = A CellTox Green Cytotoxicity Assay to monitor cytotoxicity in HEK293 cells - 16 hour (AID 1224888); also: nearly all actives have a fitted effect of over 35% in size
Outline: as §1

[19] = qHTS RealTime-Glo MT Cell Viability Assay in HepG2 cells - 0 hour (AID 1224889); also: nearly all actives have a fitted effect of over 50% in size
Outline: as §5

[20] = A CellTox Green Cytotoxicity Assay to monitor cytotoxicity in HepG2 cells - 8 hour (AID 1224890); also: nearly all actives have a fitted effect of over 45% in size
Outline: as §4
% is scaled to controls: 0 for no effect and ±100 for the full control effect.

CC(N)C12CC3CC(CC(C3)C1)C2 (stereo not drawn)
inactive: Potency [1] | Potency [2] | outcome [3] | max response [4] -3.62% | outcome [5] | outcome [6] | Potency [7] | outcome [8] | Potency [9] | Potency [10] | outcome [11] | Potency [12] | Potency [13] | outcome [14] | outcome [15] | Potency [16] | Potency [17] | outcome [18]

CCC1C(=O)OCC1Cc1cncn1C (stereo not drawn)
inactive: Potency [1] | Potency [2] | outcome [3] | max response [4] 0.511% | outcome [5] | outcome [6] | Potency [7] | outcome [8] | Potency [9] | Potency [10] | outcome [11] | Potency [12] | Potency [13] | outcome [14] | outcome [15] | Potency [16] | Potency [17] | outcome [18] | Potency [19] | outcome [20]

CC(CC=O)CC(C)(C)C (stereo not drawn)
inactive: Potency [1] | Potency [2] | outcome [3] | max response [4] -0.119% | outcome [5] | outcome [6] | Potency [7] | outcome [8] | Potency [9] | Potency [10] | outcome [11] | Potency [12] | Potency [13] | outcome [14] | outcome [15] | Potency [16] | Potency [17] | outcome [18] | Potency [19] | outcome [20]

CCC(C)(CCCC(C)C)OC(C)=O (stereo not drawn)
inactive: Potency [1] | Potency [2] | outcome [3] | max response [4] 6.35% | outcome [5] | outcome [6] | Potency [7] | outcome [8] | Potency [9] | Potency [10] | outcome [11] | Potency [12] | Potency [13] | outcome [14] | outcome [15] | Potency [16] | Potency [17] | outcome [18] | Potency [19]

CC12CCC(C(=O)C1=O)C2(C)C (stereo not drawn)
inactive: Potency [1] | Potency [2] | outcome [3] | max response [4] -1.01% | outcome [5] | outcome [6] | Potency [7] | outcome [8] | Potency [9] | Potency [10] | outcome [11] | Potency [12] | Potency [13] | outcome [14] | outcome [15] | Potency [16] | Potency [17] | outcome [18]

CCCCCCCCN1CCCC1=O
inactive: Potency [1] | Potency [2] | outcome [3] | max response [4] -3.59% | outcome [5] | outcome [6] | Potency [7] | outcome [8] | Potency [9] | Potency [10] | outcome [11] | Potency [12] | Potency [13] | outcome [14] | outcome [15] | Potency [16] | Potency [17] | outcome [18]

CC(C)C(=O)OC(=O)C(C)C
inactive: Potency [1] | Potency [2] | outcome [3] | max response [4] 3.07% | outcome [5] | outcome [6] | Potency [7] | outcome [8] | Potency [9] | Potency [10] | outcome [11] | Potency [12] | Potency [13] | outcome [14] | outcome [15] | Potency [16] | Potency [17] | outcome [18] | Potency [19]

Cc1ccc(-c2ncc(Cl)cc2-c2ccc(S(C)(=O)=O)cc2)cn1
inactive: Potency [1] | Potency [2] | outcome [3] | max response [4] -19.4% | outcome [5] | outcome [6] | Potency [7] | outcome [8] | Potency [9] | Potency [10] | outcome [11] | Potency [12] | Potency [13] | outcome [14] | outcome [15] | Potency [16] | Potency [17] | outcome [18] | Potency [19]

NC(N)=NCCN1CCCCCCC1
inactive: cytotoxicity increase [1] 1.15% [at 0.29 µM] | activity change, negative = cytotoxicity [2] -1.96% [at 0.29 µM] | viability change, negative = cytotoxic [3] 0.369% [at 0.29 µM] | max response [4] -2.62% | activity change [5] 3.96% [at 0.29 µM] | cytotoxicity increase [6] -11.2% [at 0.29 µM] | activity change, negative = cytotoxic [7] 0.55% [at 0.29 µM] | cytotoxicity [8] -13.4% [at 0.29 µM] | cytotoxicity increase [9] -13% [at 0.29 µM] | activity change, negative = cytotoxicity [10] -7.81% [at 0.29 µM] | cytotoxicity increase [11] 2.16% [at 0.29 µM] | cytotoxicity [12] -10% [at 0.29 µM] | cytotoxicity increase [13] -12.8% [at 0.29 µM] | cytotoxicity increase [14] 0.959% [at 0.29 µM] | activity change, negative = cytotoxic [15] 1.58% [at 0.29 µM] | activity change, negative = cytotoxicity [16] -3.39% [at 0.29 µM] | activity change, negative = cytotoxicity [17] -0.479% [at 0.29 µM] | activity change [18] 1.24% [at 0.29 µM] | activity change, negative = cytotoxicity [19] 0.442% [at 0.29 µM]

CCN(CC#N)c1cccc(C)c1
inactive: Potency [1] | Potency [2] | outcome [3] | max response [4] 13% | outcome [5] | outcome [6] | Potency [7] | outcome [8] | Potency [9] | Potency [10] | outcome [11] | Potency [12] | Potency [13] | outcome [14] | outcome [15] | Potency [16] | Potency [17] | outcome [18] | Potency [19] | outcome [20]

O=C1NC(=O)C2CC=CCC12 (stereo not drawn)
inactive: Potency [1] | Potency [2] | outcome [3] | max response [4] 11.2% | outcome [5] | outcome [6] | Potency [7] | outcome [8] | Potency [9] | Potency [10] | outcome [11] | Potency [12] | Potency [13] | outcome [14] | outcome [15] | Potency [16] | Potency [17] | outcome [18] | Potency [19]

CCCOC(=O)CC
inactive: Potency [1] | Potency [2] | outcome [3] | max response [4] 8.31% | outcome [5] | outcome [6] | Potency [7] | outcome [8] | Potency [9] | Potency [10] | outcome [11] | Potency [12] | Potency [13] | outcome [14] | outcome [15] | Potency [16] | Potency [17] | outcome [18] | Potency [19] | outcome [20]

CC(C#N)(CCC(=O)O)N=NC(C)(C#N)CCC(=O)O (stereo not drawn)
inactive: Potency [1] | Potency [2] | outcome [3] | max response [4] 3.09% | outcome [5] | outcome [6] | Potency [7] | outcome [8] | Potency [9] | Potency [10] | outcome [11] | Potency [12] | Potency [13] | outcome [14] | outcome [15] | Potency [16] | Potency [17] | outcome [18] | Potency [19] | outcome [20]

COc1cc(C(=O)OC(COCCC(C)C)CN2CCOCC2)cc(OC)c1OC (stereo not drawn)
inactive: Potency [1] | Potency [2] | outcome [3] | max response [4] -2.35% | outcome [5] | outcome [6] | Potency [7] | outcome [8] | Potency [9] | Potency [10] | outcome [11] | Potency [12] | Potency [13] | outcome [14] | outcome [15] | Potency [16] | Potency [17] | outcome [18] | Potency [19]
